Assay [1] has as its target ATP-dependent 6-phosphofructokinase (Trypanosoma brucei brucei) (UniProt O15648). Put plainly: qHTS Assay to Find Inhibitors of T. brucei phosphofructokinase: hit validation (AID 492961).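 Further: luminescence reports ADP formed as PFK phosphorylates fructose-6-phosphate with ATP.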 To be noted: T. brucei PFK, ADP-Glo luminescence; series mostly up to 51.4 µM. The procedure, abridged: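 Percent activity derived from corrected luminescence, normalized between 0x and 1x enzyme controls, then fitted to concentration-response curves. Conditions: 1.25 nM PFK, 0.1 mM ATP, 0.5 mM F6P, 45 min RT.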
Background: qHTS replaces the single test concentration by a dilution series.

The nature of assay [2]: Validation screen for small molecules that induce DNA re-replication in MCF 10A normal breast cells (AID 463097). Further: nearly all actives have a fitted effect of over 60% in size. To be noted: MCF 10A cells, DNA re-replication phenotype imaging; series mostly up to 46.1 µM. The procedure, abridged: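 250 MCF 10A cells/well; compound pin-transferred; 48 hr, 37 C, 5% CO2; Hoechst 40 min; imaged 405/500-530 nm. Hits = more high-intensity nuclei.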

The target in assay [3] is M-phase phosphoprotein 8 (Homo sapiens) (UniProt Q99549). Briefly: qHTS Validation Assay for Inhibitors for MPP8 Chromodomain Interactions with Methylated Histone Tails (AID 488949).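 Further: AlphaScreen signal from MPP8 chromodomain bound to biotinylated H3K9me3 peptide; top concentration of the series differs between compounds; nearly all actives have a fitted effect of over 55% in size.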 To be noted: AlphaScreen MPP8 binding to H3K9me3 peptide; series mostly up to 114 µM. An outline of the steps: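 AlphaScreen read-out: streptavidin donor and nickel chelate acceptor beads (final 10 ug/mL), 30 min in the dark at RT. Complex of 50 nM MPP8 and 50 nM b-H3(1-18)K9me3 peptide had been exposed to compounds for 30 min beforehand.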
Chain of M-phase phosphoprotein 8 (Homo sapiens) (Q99549 whole entry, looked up): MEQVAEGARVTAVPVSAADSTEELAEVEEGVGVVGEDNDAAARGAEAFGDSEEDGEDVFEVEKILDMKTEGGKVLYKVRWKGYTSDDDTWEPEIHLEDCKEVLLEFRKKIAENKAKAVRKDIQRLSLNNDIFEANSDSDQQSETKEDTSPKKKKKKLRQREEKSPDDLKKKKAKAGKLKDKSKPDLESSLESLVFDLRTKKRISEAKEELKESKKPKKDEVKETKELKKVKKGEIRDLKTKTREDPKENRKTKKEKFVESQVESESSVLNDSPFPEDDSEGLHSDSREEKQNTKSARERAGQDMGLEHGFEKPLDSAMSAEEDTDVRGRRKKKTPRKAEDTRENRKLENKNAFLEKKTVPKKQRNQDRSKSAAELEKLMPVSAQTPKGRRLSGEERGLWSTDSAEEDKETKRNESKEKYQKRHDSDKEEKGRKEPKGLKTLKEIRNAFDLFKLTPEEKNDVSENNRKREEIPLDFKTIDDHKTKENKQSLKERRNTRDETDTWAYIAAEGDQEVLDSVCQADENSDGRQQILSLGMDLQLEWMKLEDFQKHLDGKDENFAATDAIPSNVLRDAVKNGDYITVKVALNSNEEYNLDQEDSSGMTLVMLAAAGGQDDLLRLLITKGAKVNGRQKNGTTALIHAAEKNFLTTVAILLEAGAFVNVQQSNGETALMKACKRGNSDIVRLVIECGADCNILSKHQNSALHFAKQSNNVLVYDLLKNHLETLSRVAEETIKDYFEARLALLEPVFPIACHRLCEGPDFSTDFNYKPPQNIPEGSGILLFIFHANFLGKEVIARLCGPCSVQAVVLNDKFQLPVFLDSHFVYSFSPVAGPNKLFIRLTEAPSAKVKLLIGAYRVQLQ

In assay [4] the target is Transient receptor potential cation channel subfamily V member 1 (Homo sapiens) (UniProt Q8NER1). Put plainly: HTS Assay for Compounds that Act as Enhancers of the Vanilloid Receptor 1 (AID 488979). To be noted: TRPV1-expressing cells, enhancer of channel activity, stimulated with capsaicin at EC20; series mostly up to 41.7 µM. An outline of the steps: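 TRPV1-expressing cells loaded with Fluo-8 calcium dye; compounds added and calcium influx read kinetically for 3 min (agonist phase), then capsaicin at EC20 added and read 2 min more for enhancement. Fluorescence ex 480/em 520 nm.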
Chain of Transient receptor potential cation channel subfamily V member 1 (Homo sapiens) (Q8NER1 whole entry, looked up): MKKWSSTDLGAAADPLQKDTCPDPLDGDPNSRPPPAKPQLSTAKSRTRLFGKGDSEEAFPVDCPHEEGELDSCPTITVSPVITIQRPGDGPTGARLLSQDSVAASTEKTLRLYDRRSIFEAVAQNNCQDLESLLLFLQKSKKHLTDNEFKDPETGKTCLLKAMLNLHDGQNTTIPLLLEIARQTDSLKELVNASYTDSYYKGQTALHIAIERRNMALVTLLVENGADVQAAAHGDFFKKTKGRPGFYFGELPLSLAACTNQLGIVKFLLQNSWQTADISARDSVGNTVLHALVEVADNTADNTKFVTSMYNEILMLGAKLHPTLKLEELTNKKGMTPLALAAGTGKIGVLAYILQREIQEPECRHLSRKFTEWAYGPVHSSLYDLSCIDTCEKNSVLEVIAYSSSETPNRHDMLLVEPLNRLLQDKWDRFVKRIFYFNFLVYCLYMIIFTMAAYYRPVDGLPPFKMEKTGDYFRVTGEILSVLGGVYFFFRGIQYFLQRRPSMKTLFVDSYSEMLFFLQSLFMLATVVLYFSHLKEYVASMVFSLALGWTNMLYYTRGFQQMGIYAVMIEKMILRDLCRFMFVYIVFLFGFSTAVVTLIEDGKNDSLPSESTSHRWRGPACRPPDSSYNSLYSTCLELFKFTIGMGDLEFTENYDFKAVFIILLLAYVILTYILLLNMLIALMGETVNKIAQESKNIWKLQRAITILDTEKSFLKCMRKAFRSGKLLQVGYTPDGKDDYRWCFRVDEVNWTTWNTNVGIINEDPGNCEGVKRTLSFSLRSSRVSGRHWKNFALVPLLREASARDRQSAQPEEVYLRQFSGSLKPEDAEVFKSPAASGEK

In assay [5] the target is Thyrotropin receptor (Homo sapiens) (UniProt P16473). Briefly: qHTS Assay for Antagonists of the Thyroid Stimulating Hormone Receptor (AID 488980). To be noted: TSHR-expressing cells, cAMP antagonist read-out; series mostly up to 57.5 µM. An outline of the steps:
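TSHR-HEK293 cells; 70 uM RO 20-1724 PDE inhibitor; compound + EC80 TSH (4 nM final); anti-cAMP cryptate antibody/cAMP-d2 in lysis buffer, 30 min RT; HTRF 665/620 nm read.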

Assay [6] can be described thus: Quantitative high throughput screen for delayed death inhibitors of the malarial parasite plastid, 96 hour incubation (AID 488745). Further: nearly all actives have a fitted effect of over 70% in size. To be noted: Plasmodium falciparum growth; series mostly up to 28.7 µM. An outline of the steps:
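Decreased firefly luciferase luminescence indicates inhibited growth of reporter-integrated P. falciparum after two generations (96 h, 37 C, 5% CO2). Infected erythrocytes at 0.1% parasitemia, 2% hematocrit, in Albumax-supplemented RPMI 1640.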

A short description of assay [7]: Quantitative high throughput screen for delayed death inhibitors of the malarial parasite plastid, 48 hour incubation (AID 488752). Further: nearly all actives have a fitted effect of over 65% in size. To be noted: Plasmodium falciparum growth; series mostly up to 28.7 µM. An outline of the steps: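 One-generation (48 h) growth assay: a decrease in luciferase signal from an integrated reporter in P. falciparum-infected red cells (0.1% parasitemia, 2% hematocrit) after compound exposure at 37 C indicates parasite inhibition.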

The nature of assay [8]: High Content Imaging Cell-Based qHTS for Inhibitors of the mTORC1 Signaling Pathway in MEF (Tsc2-/-, p53-/-) Cells (AID 2666).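 Further: percent of cells scored positive for phospho-rpS6 Ser235/236 immunostaining by imaging.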 The conditions noted are these: at 38.3 µM (top of the series). An outline of the steps: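 Inhibition of rpS6 phosphorylation is measured by immunofluorescence imaging in empty-vector Tsc2-/-, p53-/- mouse embryonic fibroblasts after 24 hrs compound exposure at 37 degree Celsius. Results are reported as % positive cells per well.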

Assay [9] addresses Ubiquitin carboxyl-terminal hydrolase 2 (Homo sapiens) (UniProt O75604). Put plainly: qHTS Validation Assay for Inhibitors of Ubiquitin-specific Protease USP2a Using CHOP2 as the Reporter (AID 463106). The conditions noted are these: USP2a cleavage of CHOP2 reporter, enzymatic; series mostly up to 38.3 µM. An outline of the steps:
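Inhibition is expressed relative to NEM as the full-inhibition control, with concentration-response curves classed by fit quality, magnitude and activity. Enzyme (USP2 core, 10nM) meets 25nM Ub-CHOP2 after compound preincubation; readings are taken at 60min.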

The target in assay [10] is DNA polymerase III PolC-type (Bacillus subtilis (strain 168)) (UniProt P13267). Put plainly: qHTS Validation Assay for the Inhibitors of DNA Replication in Gram-Positive Bacteria (AID 485295).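 Further: reconstituted holoenzyme with PolC plus beta clamp SSB and primase; PicoGreen fluorescence of double-stranded DNA made on primed circular M13 template.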 The conditions noted are these: Gram-positive bacterial DNA replication assay; series mostly up to 57.1 µM. The procedure, abridged: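 PicoGreen fluorescence (ex 480–485/em 535–540 nm) reports dsDNA synthesized on ssM13Gori template with dNTPs/NTPs. Enzyme: holoenzyme rebuilt from purified PolC, beta subunit, SSB and primase. Compound preincubated before substrate addition; RT throughout.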

The target in assay [11] is Tumor susceptibility gene 101 protein (Homo sapiens) (UniProt Q99816). Briefly: qHTS Validation Assay for Iinhibitors of HIV-1 Budding by Blocking the Interaction of PTAP/TSG101 (AID 485342; calls by dose curve). The conditions noted are these: TSG101-PTAP binding, fluorescence polarization, 4-point titration; series mostly up to 115 µM. The procedure, abridged: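 FP read-out: FITC-PTAP peptide, 50 nM final, binding Tsg101 binding domain, 10 uM final; 20 min r.t.; 10 mM HEPES pH 7.5, 0.15 M NaCl, 0.01% Tween 20, 3 mM EDTA, 0.1 mM TCEP.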

Assay [12] can be described thus: qHTS Validation Assay to Find Inhibitors of Chronic Active B-Cell Receptor Signaling (AID 485345; active means well fitted curve in the direction sought with a large enough effect in the main read-out, with a control signal flat, not every such curve was filed as active). The conditions noted are these: ABC-DLBCL cells, chronic BCR signaling reporter, CBG luciferase; series mostly up to 46.1 µM. An outline of the steps: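 TMD8 ABC-DLBCL cells with dox-inducible green luciferase–IκBα fusion and red native luciferase; compounds 46 uM–3 nM, 4 h at 37C with doxycycline in 0.5% FBS IMDM. Green/red ratio normalized to basal and 10 uM MG-132.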

For assay [13], the target named is Beta-2 adrenergic receptor (Homo sapiens) (UniProt P07550). Briefly: qHTS validation assay of beta-arrestin-biased ligands of beta2-adrenergic receptor (AID 485366). To be noted: cell-based beta-arrestin recruitment to ADRB2, qHTS; series mostly up to 46.1 µM. An outline of the steps: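 Screening used a titration range of up to 46 microM in a beta-arrestin recruitment Tango luciferase assay. Cells in 1% FBS medium were treated 18 hr at 37 degrees C, and luminescence was normalized to %Activity.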
Chain of Beta-2 adrenergic receptor (Homo sapiens) (P07550 whole entry, looked up): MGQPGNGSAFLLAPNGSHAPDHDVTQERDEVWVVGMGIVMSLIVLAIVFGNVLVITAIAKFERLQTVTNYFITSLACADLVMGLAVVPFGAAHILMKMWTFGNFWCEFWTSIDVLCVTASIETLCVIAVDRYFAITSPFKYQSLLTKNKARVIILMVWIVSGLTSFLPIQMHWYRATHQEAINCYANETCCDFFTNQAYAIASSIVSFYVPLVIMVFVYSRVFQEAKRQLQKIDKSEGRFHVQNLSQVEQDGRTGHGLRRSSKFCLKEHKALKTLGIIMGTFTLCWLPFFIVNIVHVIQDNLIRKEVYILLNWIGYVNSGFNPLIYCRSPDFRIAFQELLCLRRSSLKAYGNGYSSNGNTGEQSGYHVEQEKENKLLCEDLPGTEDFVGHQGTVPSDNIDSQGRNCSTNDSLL

For assay [14], the target named is Thioredoxin reductase 1, cytoplasmic (Rattus norvegicus) (UniProt O89049). Put plainly: qHTS Assay for Substrates of Mammalian Selenoprotein Thioredoxin Reductase 1 (TrxR1) (AID 488772).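 Further: a drop in NADPH fluorescence below the no-compound background marks a TrxR1 substrate.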 To be noted: purified TrxR1, NADPH consumption substrate assay; series mostly up to 57.1 µM. The procedure, abridged:
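In this dual-purpose format, potential substrates are identified from the first fluorescence read after selenite addition, not from the 8-minute delta. Rat enzyme is preincubated with NADPH and then with compound at ~22 deg C.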

Assay [15] deals with Flap endonuclease 1 (Homo sapiens) (UniProt P39748). Put plainly: qHTS Validation Assay for the Inhibitors of Human Flap endonuclease 1 (FEN1) (AID 488816). To be noted: FEN1 nuclease activity, fluorogenic DNA substrate; series mostly up to 57.1 µM. An outline of the steps:
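Steps: add FEN1 (10 nM reagent) or buffer only; pin compounds; hold 15 min at room temperature; start with substrate, 50 nM final; read at 0 and 15 min; correct, normalize and fit a four-parameter Hill curve.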

The target in assay [16] is Methanococcus maripaludis chaperonin (MmCpn) (UniProt Q6LX38). Put plainly: High-Throughput Screening for Modulators of Cytosolic Chaperonin Activity: MmCpn Primary Screen (AID 488978).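 Further: 50 nM MmCpn enzyme hydrolysing 30 µM ATP at 37 °C.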 To be noted: Purified MmCpn ATPase activity, ADP HTRF detection, 10 min; series mostly up to 76.9 µM. An outline of the steps:
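ADP formation read by HTRF Transcreener, 665/590 nm emission after 320 nm excitation. Enzyme: archaeal chaperonin at 50 nM final; substrate ATP 30 uM final; 10 min, 37C, after 5 min compound preincubation at RT.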
(TR-FRET usually uses a lanthanide donor and a delayed reading to cut background.)

Assay [17] has as its target D(1A) dopamine receptor (Homo sapiens) (UniProt P21728). Put plainly: HTS Assay for Allosteric Agonists of the Human D1 Dopamine Receptor: Primary Screen for Agonists (AID 488981). To be noted: Inducible HEK293 T-REx D1 cells, calcium-flux fluorescence, 180 s kinetic; series mostly up to 41.8 µM. The procedure, abridged: (§1)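 Tetracycline-induced HEK293 T-REx cells force-coupled to calcium signalling were incubated overnight at 30 C and dye-loaded at room temperature. Calcium flux over 180 s after compound addition flagged agonists; a further 180 s read after EC20 dopamine flagged potentiators.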

Assay [18] has the same target. Put plainly: HTS Assay for Allosteric Agonists of the Human D1 Dopamine Receptor: Primary Screen for Potentiators (AID 488982). To be noted: HEK293 T-REx D1 inducible cells, calcium flux, kinetic fluorescence; series mostly up to 8.37 µM. An outline of the steps:
as §1
On the technique in general: A change in cytosolic calcium serves as a functional read-out for many receptors and channels.

The target is the same in assay [19]. Put plainly: HTS Assay for Allosteric Agonists of the Human D1 Dopamine Receptor: Primary Screen for Antagonists (AID 488983).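 Further: calcium flux response to an EC80 dopamine challenge measured with no-wash dye; nearly all actives have a fitted effect of over 65% in size.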 To be noted: D1 receptor cell assay, antagonist mode, qHTS titration; series mostly up to 41.8 µM. An outline of the steps:
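Calcium-flux read-out in inducible HEK293 T-REx cells expressing D1, dye-loaded 30–90 min at room temperature. Kinetic reads: 180 s after compound (agonist phase), then 180 s after an EC80 dopamine challenge.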

The target in assay [20] is Tyrosyl-DNA phosphodiesterase 1 (Homo sapiens) (UniProt Q9NUW8). Briefly: Confirmation Assay for Inhibitors of Tyrosyl-DNA Phosphodiesterase (TDP1) (AID 489007). Further: potency means the concentration at half of the fitted maximal effect; nearly all actives have a fitted effect of over 40% in size. The conditions noted are these: recombinant human TDP1 enzymatic activity, dose-response. An outline of the steps:
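AlphaScreen assay of tyrosine-FITC cleavage from a biotinylated DNA substrate (15 nM) by E. coli-expressed human Tdp1 (1 nM). Sequence: compound preincubation 15 min, reaction 5 min, bead detection 10 min, all at room temperature. No-enzyme wells give maximum signal.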

SMILES strings stand for the structures. Results filed as inconclusive are left out. Calls of active or inactive are those of the source. Unless noted, the call rests on the fitted dose curve; in most records, active means well fitted curve in the direction sought with a large enough effect; inconclusive means small, poorly fitted or top-dose-only effect, or another doubt; inactive means no such curve, though single readings can be large; an effect the other way counts as inactive or inconclusive.

Chain of ATP-dependent 6-phosphofructokinase (Trypanosoma brucei brucei) (O15648 whole entry, looked up): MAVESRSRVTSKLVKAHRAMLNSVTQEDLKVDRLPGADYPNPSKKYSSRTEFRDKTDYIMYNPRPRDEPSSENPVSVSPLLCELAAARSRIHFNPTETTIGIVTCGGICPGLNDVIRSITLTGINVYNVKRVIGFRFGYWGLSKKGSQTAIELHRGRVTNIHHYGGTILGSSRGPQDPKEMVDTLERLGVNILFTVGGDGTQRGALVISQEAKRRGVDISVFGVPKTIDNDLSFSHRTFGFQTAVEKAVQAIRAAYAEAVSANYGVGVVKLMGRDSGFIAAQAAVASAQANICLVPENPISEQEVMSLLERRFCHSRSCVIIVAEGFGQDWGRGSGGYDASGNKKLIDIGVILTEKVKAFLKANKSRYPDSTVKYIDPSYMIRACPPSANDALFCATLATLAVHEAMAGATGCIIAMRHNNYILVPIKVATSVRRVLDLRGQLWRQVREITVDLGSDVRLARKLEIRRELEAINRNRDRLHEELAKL
Chain of D(1A) dopamine receptor (Homo sapiens) (P21728 whole entry, looked up): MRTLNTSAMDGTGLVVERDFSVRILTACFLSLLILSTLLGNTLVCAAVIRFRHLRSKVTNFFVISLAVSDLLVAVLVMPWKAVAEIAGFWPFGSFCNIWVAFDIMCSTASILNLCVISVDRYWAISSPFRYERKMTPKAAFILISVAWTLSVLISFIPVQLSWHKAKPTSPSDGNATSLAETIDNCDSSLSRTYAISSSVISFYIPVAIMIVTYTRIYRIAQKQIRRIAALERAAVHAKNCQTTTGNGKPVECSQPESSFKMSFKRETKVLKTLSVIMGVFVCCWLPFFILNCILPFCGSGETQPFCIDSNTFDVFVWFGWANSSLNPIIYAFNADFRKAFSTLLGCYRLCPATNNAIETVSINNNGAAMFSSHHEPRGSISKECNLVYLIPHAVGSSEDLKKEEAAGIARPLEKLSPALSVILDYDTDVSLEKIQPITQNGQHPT
Chain of Thyrotropin receptor (Homo sapiens) (P16473 whole entry, looked up): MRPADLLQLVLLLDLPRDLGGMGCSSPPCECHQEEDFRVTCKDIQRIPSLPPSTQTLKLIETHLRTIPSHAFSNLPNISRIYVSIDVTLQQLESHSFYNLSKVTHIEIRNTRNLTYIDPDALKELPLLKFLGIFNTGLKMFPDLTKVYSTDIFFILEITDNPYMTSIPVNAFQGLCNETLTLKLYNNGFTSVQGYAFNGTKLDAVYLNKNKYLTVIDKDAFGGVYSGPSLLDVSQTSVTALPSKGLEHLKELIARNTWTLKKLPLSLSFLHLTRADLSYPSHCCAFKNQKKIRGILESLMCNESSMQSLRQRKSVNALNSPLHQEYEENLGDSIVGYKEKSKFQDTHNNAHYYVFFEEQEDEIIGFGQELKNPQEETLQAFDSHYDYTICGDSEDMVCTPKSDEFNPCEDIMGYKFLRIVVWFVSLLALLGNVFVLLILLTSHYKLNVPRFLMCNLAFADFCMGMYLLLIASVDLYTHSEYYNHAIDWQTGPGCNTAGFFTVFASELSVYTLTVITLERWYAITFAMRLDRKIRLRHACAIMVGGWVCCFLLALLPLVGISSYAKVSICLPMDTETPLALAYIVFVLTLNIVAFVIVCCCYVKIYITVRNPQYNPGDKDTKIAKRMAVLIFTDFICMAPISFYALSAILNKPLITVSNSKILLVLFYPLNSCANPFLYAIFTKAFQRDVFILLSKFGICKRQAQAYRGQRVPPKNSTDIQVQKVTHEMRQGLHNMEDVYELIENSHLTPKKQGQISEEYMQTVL
Chain of Tyrosyl-DNA phosphodiesterase 1 (Homo sapiens) (Q9NUW8 whole entry, looked up): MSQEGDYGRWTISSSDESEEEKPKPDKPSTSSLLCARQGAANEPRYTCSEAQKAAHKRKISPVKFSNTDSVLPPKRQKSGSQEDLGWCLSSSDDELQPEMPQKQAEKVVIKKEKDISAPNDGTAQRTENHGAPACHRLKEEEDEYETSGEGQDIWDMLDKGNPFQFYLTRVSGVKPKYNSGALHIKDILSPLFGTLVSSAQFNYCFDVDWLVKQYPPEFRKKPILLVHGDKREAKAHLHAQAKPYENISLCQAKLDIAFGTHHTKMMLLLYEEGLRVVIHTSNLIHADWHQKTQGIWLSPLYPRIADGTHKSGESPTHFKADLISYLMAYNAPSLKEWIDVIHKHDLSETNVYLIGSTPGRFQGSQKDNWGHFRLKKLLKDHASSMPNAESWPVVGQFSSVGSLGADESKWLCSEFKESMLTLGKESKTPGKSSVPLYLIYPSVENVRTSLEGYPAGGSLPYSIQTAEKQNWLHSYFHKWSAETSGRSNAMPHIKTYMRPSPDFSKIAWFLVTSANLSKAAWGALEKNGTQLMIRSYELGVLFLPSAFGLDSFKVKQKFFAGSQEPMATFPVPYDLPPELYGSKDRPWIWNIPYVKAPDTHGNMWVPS
Chain of Flap endonuclease 1 (Homo sapiens) (P39748 whole entry, looked up): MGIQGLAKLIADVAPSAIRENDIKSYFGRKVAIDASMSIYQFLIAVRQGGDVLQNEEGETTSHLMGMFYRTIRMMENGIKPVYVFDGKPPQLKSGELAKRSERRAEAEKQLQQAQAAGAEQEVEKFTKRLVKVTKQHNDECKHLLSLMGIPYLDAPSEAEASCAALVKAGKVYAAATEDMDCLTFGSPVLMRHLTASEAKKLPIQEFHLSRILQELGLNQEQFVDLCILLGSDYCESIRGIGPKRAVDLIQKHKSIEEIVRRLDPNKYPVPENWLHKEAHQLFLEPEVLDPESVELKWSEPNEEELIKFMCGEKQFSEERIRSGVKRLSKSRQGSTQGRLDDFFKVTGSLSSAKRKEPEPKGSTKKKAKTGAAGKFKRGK

In the case of `O=C(OCc1ccccc1)c1ccc(O)cc1`, the Potency result in assay [1] is “inactive”.

For the molecule `FC(F)OC(Cl)C(F)(F)F` (stereo not drawn), the Potency entry in assay [1] is “inactive”.

Take `COC(=O)[C@@H](N)CS`: the Potency result in [1] was “inactive”.

Consider `CN=C1C=CC(=C(c2ccc(N(C)C)cc2)c2ccc(N(C)C)cc2)C=C1`, for which the Potency entry in [1] was “inactive”.

With `C[C@@](Cc1ccc(O)c(O)c1)(NN)C(=O)O`, the call in assay [2], in assay [3], in assay [4] and in assay [5] was inactive.

For the molecule `CCCCCCCCCCCCCC(=O)OCC(COP(=O)([O-])OCC[N+](C)(C)C)OC(=O)CCCCCCCCCCCCC` (stereo not drawn), the Potency result in assay [1] was “inactive”.

As to `CCCc1ccc(C(=O)O)cc1`, in assay [1], the Potency entry is “inactive”.

In the case of `Cc1cc(C)c(NC(=O)C[C@H](CC(=O)O)c2cccc3ccccc23)c(C(=O)N2CCC3(CCCC3)CC2)c1`, the outcome in assay [2], in assay [6], in [7], in assay [3], in assay [4] and in assay [5] was inactive. Moreover, in assay [1], the Potency result was “inactive”.

On to `Oc1ccc(/C=C/c2cc(O)cc(O)c2)cc1`, for which the result in assay [8], in assay [2], in assay [9], in assay [10], in assay [11] and in assay [12] was inactive. Also, the molecule was classed as inactive in assay [13], in assay [14], in assay [15], in assay [3], in assay [16] and in assay [4]. Also, the result in [5], in assay [17], in [18] and in assay [19] was inactive.

In the case of `Cn1nnnc1SCC1=C(C(=O)O)N2C(=O)[C@@H](NC(=O)[C@H](O)c3ccccc3)[C@H]2SC1`, the Potency in [20] is 3.98 µM (active).

For `CC1CCC(NC(=O)N(CCCl)N=O)CC1` (stereo not drawn), the Potency entry in [1] is “inactive”.

As to `NCC[C@H](O)C(=O)N[C@@H]1C[C@H](N)[C@@H](O[C@H]2O[C@H](CN)CC[C@H]2N)[C@H](O)[C@H]1O[C@H]1O[C@H](CO)[C@@H](O)[C@H](N)[C@H]1O`, the Potency entry in assay [1] is “inactive”.

Consider `CCOC(=O)c1cc(-c2ccccc2)nc2ccc(C)cc12`, for which the Potency result in [1] is “inactive”.

With `CN(C)C(=O)CCSC(SCCC(=O)O)c1cccc(/C=C/c2ccc3ccc(Cl)cc3n2)c1` (stereo not drawn), the Potency result in [1] is “inactive”.

The values are drawn from PubChem BioAssay (NCATS).
